IP6K1 inh: blocks human inositol hexakisphosphate kinase 1. IP6K1 kinase, ADP-Glo luminescence, 2 h; active compounds read low. activity change, % (series mostly up to about 58 µM). 0.81% of 140,000 active. Q92551; in the data active means activity change below about -25%; further: on the % scale 0 is the no-effect control and ±100 the full control effect
Target sequence (Q92551 whole entry, looked up): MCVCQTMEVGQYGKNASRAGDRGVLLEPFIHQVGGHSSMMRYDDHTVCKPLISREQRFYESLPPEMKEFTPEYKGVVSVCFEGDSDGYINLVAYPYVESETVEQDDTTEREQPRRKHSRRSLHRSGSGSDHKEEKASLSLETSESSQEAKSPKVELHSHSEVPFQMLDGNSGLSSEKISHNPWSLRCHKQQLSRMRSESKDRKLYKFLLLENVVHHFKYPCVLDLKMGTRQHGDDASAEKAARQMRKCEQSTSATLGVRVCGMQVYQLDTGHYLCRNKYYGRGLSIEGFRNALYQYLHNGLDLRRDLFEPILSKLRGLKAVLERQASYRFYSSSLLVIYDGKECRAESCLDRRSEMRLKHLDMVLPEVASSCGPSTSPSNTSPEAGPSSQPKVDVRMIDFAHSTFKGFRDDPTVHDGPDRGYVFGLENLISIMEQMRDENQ
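ADP-Glo luminescence measures ADP made by human IP6K1 during a 2 h RT reaction with ATP/IP6 (mix at 1.3 mM/130 uM); top library doses 57.5 and 19.1 uM final.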
KDM5B inhibitor: blocks human KDM5B histone demethylase activity. 2.6% of 220,000 active. KDM5B demethylase, FDH-coupled NADH fluorescence (FDH is formaldehyde dehydrogenase). Potency, µM (doses to about 57.7 µM), usual class: inhibitors. Q9UGL1. AID 1347165; further: potency means the concentration at half of the fitted maximal effect; 0% is about no effect; nearly all actives have a fitted effect of over 70% in size
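qHTS format, multiple compound concentrations. Buffer 50 mM HEPES pH 7.5/0.01% Tween-20; 200 nM KDM5BΔAP final; 10 min compound preincubation; substrate-mix levels 12.5 µM peptide, 25 µM α-KG, 0.25 mM NAD⁺; 30 min RT; ΔRFU.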
IP6K1 inh cnf: confirmation of human IP6K1 inhibitors; shares compounds with IP6K1 inh; recombinant IP6K1 kinase, ADP-Glo luminescence, 2 h; Potency, µM (top dose mostly 49 µM), for the others: at the highest dose activity change, negative = inhibition, usual class: inhibitors; 13% of 1,200 active; AID 1645852; further: potency means the concentration at half of the fitted maximal effect; on the % scale 0 is the no-effect control and ±100 the full control effect; nearly all actives have a fitted effect of over 65% in size
The depositor's hits bear a star; i = inactive; ? = inconclusive; / = no result shown; ! = a repeat was not active. Sampled rows, rich in hits. Any-hit rate of the full collection: about 2.8%. Unless noted, the call rests on the fitted dose curve; in most records, active means well fitted inhibition curve with a large enough effect; inconclusive means small, poorly fitted or top-dose-only effect; inactive means no such curve, though single readings can be large or run the other way.

SMILES | IP6K1 inh | KDM5B inhibitor | IP6K1 inh cnf
Cc1cccc(OCC(=O)N2CC(N(Cc3ccncc3)CC(C)C)C2)c1 | 10 | / | /
Cc1nc(-c2ccccc2)cc([C@H]2CN3CC[C@H]2C[C@@H]3CNC(=O)c2ccco2)n1 | 2 | ? | /
COc1ccc(S(=O)(=O)NC[C@H]2C[C@@H]3CCN2C[C@@H]3CN2CCc3ccccc32)cc1 | -6 | i | /
c1cnc2c(c1)NC1(CCCNC1)C(=NC1CCCC1)N2 (configuration not stated) | 0 | 25µM* | /
O=C1NCCCCCN(Cc2cccnc2)[C@H]2CCC[C@@H]12 | -5 | ? | /
COCCn1c(C)cc(C(=O)N2[C@H]3CC[C@@H]2c2cnc(-c4ccc(F)cc4)nc2C3)c1C | 12 | i | /
CC(C)NC(=O)OC[C@H]1C[C@@H]2CCN1C[C@@H]2c1cc(C2CCCC2)nc(-c2ccncc2)n1 | -1 | ? | /
CC[C@]1(O)CC[C@H]2[C@@H]3CCC4=CCCC[C@@H]4[C@H]3CC[C@@]21C | -28* | / | ?
CCOc1ccc2c(n1)CCNC2 | -26* | i | -4%
Cc1nc(-c2ccco2)cc([C@H]2CN3CC[C@H]2C[C@@H]3CNS(C)(=O)=O)n1 | 0 | ? | /
COC(=O)[C@@]1(C)C(=O)C=C[C@]2(C)c3c(O)cc(C(C)C)cc3[C@H](O)[C@@H](OC(C)=O)C12 (some centres not stated) | 7 | / | /
CNC(=O)C1CCN(C(=O)c2cn(Cc3ccccc3)c3ccccc23)CC1 | / | i | /
N#Cc1ccc(CN2CCC3(CC2)C(=O)Nc2ccccc23)cc1 | -15 | i | /
COc1cc2c(cc1Oc1ccccc1)NC(=O)C21CCN(Cc2ccccc2)CC1 | -16 | i | /
CSCC(=O)Nc1ccc(=O)n2c1[C@@H]1C[C@@H](CN(C(=O)c3ccc(F)cc3)C1)C2 | 23 | i | /
Cc1nnc2n1CCC(NC(=O)c1nn(C)c3ccccc13)CC2 (configuration not stated) | 11 | ? | /
O=C(CNC12CC3CC(CC(C3)C1)C2)c1ccc(Cl)cc1 | / | i | /
O=C1Nc2ccccc2C12CCN(Cc1ccc(F)cc1)CC2 | -15 | i | /
CCOP(=S)(OCC)Oc1ccc2c(C)c(Cl)c(=O)oc2c1 | -52* | / | 6.5µM*
O=C(Cc1ccc(Cl)cc1)N1CCCN(CCn2nc3n(c2=O)CCCC3)CC1 | 0 | / | /
COc1cccc(CC(=O)N2[C@H]3CC[C@@H]2c2cnc(-c4ccc(F)cc4)nc2C3)c1 | 16 | i | /
N#Cc1nn(-c2c(Cl)cc(C(F)(F)F)cc2Cl)c(N)c1S(=O)C(F)(F)F (configuration not stated) | -41* | / | ?
CC[C@H]1CN2CC[C@H]1C[C@@H]2CNC(=S)Nc1ccc(N(C)C)cc1 | -33* | i | -11%
O=C1Nc2ccccc2C12CCN(Cc1cccc3ccccc13)CC2 | -47* | i | ?
COc1cc2c(cc1Oc1ccccc1)NC(=O)C21CCN(c2nc(C)cnc2C)CC1 | -32* | 32µM* | ?
SMILES | IP6K1 inh | KDM5B inhibitor | IP6K1 inh cnf
COc1cc2c(cc1Oc1ccccc1)NC(=O)C21CCN(Cc2cccc(O)c2)CC1 | -15 | i | /
COc1cc2c(cc1OCC1CC1)NC(=O)C21CCN(c2nc(C)cc(C)n2)CC1 | -25* | i | 2%
Cc1c(Cl)c(=O)oc2cc(OP(=O)(OCCCl)OCCCl)ccc12 | 6 | / | /
COc1cc2c(cc1OCc1ccncc1)NC(=O)C21CCN(Cc2ccccc2)CC1 | -22 | i | /
O=C(Cc1ccc(F)cc1)N1CCN(CCn2nc3n(c2=O)CCCC3)CC1 | -8 | / | /
N[C@@H](Cc1ccc(Oc2cc(I)c(O)c(I)c2)c(I)c1)C(=O)O | -54* | / | ?
CCOc1ccccc1NC(=O)c1cn(C)c2ccccc12 | / | i | /
Cc1cccc(CC(=O)N2CCN(Cc3ccc(=O)n(C)c3)CC2)c1 | 4 | ? | /
CCc1[nH]c2ccc(OC)cc2c1CCN(C)C | 0 | / | /
COc1nn(CSP(=S)(OC)OC)c(=O)s1 | -46* | / | 10µM*
Cc1nc(-c2ccc(N(C)C)cc2)cc([C@H]2CN3CC[C@H]2C[C@@H]3COC(=O)Nc2ccccc2)n1 | -8 | ? | /
COc1ccc2c(c1)C1(CCN(C(=O)COc3ccc(Cl)cc3)C1)C(=O)N2C (configuration not stated) | -18 | i | /
c1ccc2c(c1)OCC(C1=NCCN1)O2 (configuration not stated) | -44* | / | -8%
COc1cc2c(cc1OCC1CC1)NC(=O)C21CCN(C(=O)c2cccnc2)CC1 | -25* | i | -4%
COc1cc2c(cc1OCc1ccccc1)NC(=O)C21CCN(Cc2nccs2)CC1 | -33* | i | ?
CCOC(=O)[C@H]1CN(C(=O)/C=C/c2ccccc2)[C@]2(C)C(=O)N(C)c3ccccc3[C@H]12 | 8 | / | /

From PubChem BioAssay
